The list is not random: actives were taken first. Their share in the collection is about 1.8%.
EWS-Fli block: EWS/Fli transcriptional activity inhibition; A673 NR0B1-luciferase reporter, viability-normalised; inhibition, % at 12.6 µM; 350,000 compounds, 0.67% hits; AID 651661;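 active = mean inhibition of at least 50% after viability correction, with every replicate also passing that limit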;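 also: firefly luciferase signal divided by Alamar Blue viability fluorescence both relative to DMSO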
RAD52 inh: RAD52 (human) annealing inhibition | recombinant RAD52 DNA annealing, FRET fluorescence | AID 651710 | inhibition, % at 18.7 µM | 360,000 compounds, 0.46% hits | P43351;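 active = every replicate showing at least 50% inhibition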
Target sequence (P43351 whole entry, looked up): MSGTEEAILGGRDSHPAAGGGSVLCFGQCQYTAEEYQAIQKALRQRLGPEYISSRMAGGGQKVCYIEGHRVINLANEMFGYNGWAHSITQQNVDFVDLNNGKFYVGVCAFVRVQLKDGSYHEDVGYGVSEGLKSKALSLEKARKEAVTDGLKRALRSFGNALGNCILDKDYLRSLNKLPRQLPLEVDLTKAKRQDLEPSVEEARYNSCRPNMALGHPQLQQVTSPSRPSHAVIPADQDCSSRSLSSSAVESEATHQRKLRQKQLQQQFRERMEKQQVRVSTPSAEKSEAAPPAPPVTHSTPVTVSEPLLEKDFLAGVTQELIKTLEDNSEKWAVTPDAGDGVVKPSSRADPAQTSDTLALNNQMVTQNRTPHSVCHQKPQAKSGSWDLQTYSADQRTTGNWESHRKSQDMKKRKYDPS
INS-1E GSIS act: primary screen for activators of insulin secretion dependent on glucose, INS-1E cells, GLuc reporter luminescence; INS-1E GLuc reporter insulin secretion, 2-3 h; activation, % at 16.6 µM; 370,000 compounds, 0.61% hits; AID 743287;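 active = lowest replicate activation of at least 40%, so every replicate reaches that level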
LGR2 antag: Drosophila LGR2 receptor signaling inhibition | HEK293 LGR2, CRE-luciferase, bursicon-stimulated, 4 h | inhibition, % at 9.99 µM | 380,000 compounds, 0.35% hits;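 active = drop in luminescence signal, shown as inhibition above about 50% in the replicate tests, limit read from the data, passing the limit was not always enough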;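 also: agonist challenge used bursicon conditioned medium at about half maximal strength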
CFTR F508del cor: CFTR F508del correction in bronchial cells; CFBE cells, YFP halide quenching; stimulated with forskolin plus potentiator P3; % fluorescence drop versus neutral controls; activity (quench increase), % at 7.58 µM; 350,000 compounds, 0.36% hits;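 active = mean added fluorescence quench of at least 8% versus neutral control, with both replicates also reaching 8%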;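 also: cells transiently co-express mutant CFTR-F508del with the halide-sensitive YFP; corrector assay measuring rescue of mutant channel to the surface after 24 h compound exposure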
RAD54 branch: blocks human RAD54 Holliday junction branch migration. Q92698. FAM/BHQ fluorescence. inhibition, % at 10.4 µM. 360,000 compounds, 0.14% hits. AID 602329;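 active = mean normalized replicate activity at least 40 and at least half of replicates scoring 40 or more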;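 also: inhibitors cause a drop in the FAM fluorescence signal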
Each line names hits and unclear results; the compound was inactive in the other large screens.

Cc1ccc(S(=O)(=O)Nc2ccc3c(c2)C(=O)N([C@@H](C)CO)C[C@H](C)[C@@H](CN(C)C)O3)cc1	none
CO[C@@H]1CN(C)C(=O)c2cc(NC(=O)Nc3ccc(Cl)c(Cl)c3)ccc2OC[C@H](C)NC[C@@H]1C	RAD52 inh 52
CC(C)NC(=S)N/N=C/c1ccc2c(c1)OCCO2	EWS-Fli block 83 (no result: CFTR F508del cor, RAD54 branch)
CCCCN1C(=O)CC(C(=O)O)C1c1ccc(OC)cc1 (centres undefined)	none (no result: EWS-Fli block, RAD52 inh, INS-1E GSIS act, LGR2 antag, CFTR F508del cor)
Cc1ccccc1OCCCC(=O)Nc1ccc2c(c1)OCO2	none
Cc1ccc(C(=O)NCC#N)cc1	none (no result: RAD54 branch)
CS(=O)(=O)c1ccc2nc(NC(=O)Nc3ccc(Cl)c(Cl)c3)sc2c1	INS-1E GSIS act 260.3 (no result: EWS-Fli block, RAD52 inh, CFTR F508del cor, RAD54 branch)
COCCn1c(SCC(=O)Nc2ccccc2C)nc2c(oc3ccccc32)c1=O	none (no result: EWS-Fli block, RAD52 inh, CFTR F508del cor, RAD54 branch)
CC(C)(C)c1ccc(OCC(=O)Nc2ccc(-c3nc4cccnc4o3)cc2)cc1	INS-1E GSIS act 106 (no result: EWS-Fli block, RAD52 inh, CFTR F508del cor, RAD54 branch)
NC(=O)C1CCN(c2nc(-c3ccccc3)nc3ccccc23)CC1	INS-1E GSIS act 58 (no result: EWS-Fli block, RAD52 inh, LGR2 antag, CFTR F508del cor)
O=C(Oc1ccc(=O)n(-c2ccccc2)n1)c1cccc(Cl)c1	none (no result: EWS-Fli block, RAD52 inh, INS-1E GSIS act, LGR2 antag, CFTR F508del cor)
COc1cc(NC2c3ccccc3C(=O)N2c2cc(C)ccn2)cc(OC)c1OC (centres undefined)	none
CN(C)C(=O)[C@@H]1[C@@H](CO)[C@@H]2Cn3c(ccc(C4=CCCCC4)c3=O)[C@H]1N2C	RAD52 inh 72
NCCc1c(-c2ccccc2)n(-c2ccccc2)c2ccccc12	LGR2 antag 58 (no result: RAD54 branch)
CCOC(=O)C1=C(COC(=O)Cc2ccccc2F)NC(=O)NC1C (centres undefined)	INS-1E GSIS act 42
CCOC(=O)Nc1ccc2c(c1)C(=NNC(N)=S)c1ccccc1-2	LGR2 antag 82.9 (no result: RAD54 branch)
Fc1ccccc1-c1nc(-c2ccccc2)no1	none (no result: EWS-Fli block, RAD52 inh, INS-1E GSIS act, LGR2 antag, CFTR F508del cor)
Cc1ccc(Nc2nc(CSc3nnc(-c4cccnc4)n3-c3ccccc3F)cs2)cc1	CFTR F508del cor 8.6 (no result: RAD54 branch)
CCCC(=O)Nc1ccc2c(c1)C(=O)N(C)[C@@H]1CC[C@@H](CC(=O)O)O[C@H]1CO2	none
Nc1cccc(C(=O)OCC(=O)Nc2cccc3c2C(=O)c2ccccc2C3=O)c1	none (no result: EWS-Fli block, RAD52 inh, CFTR F508del cor, RAD54 branch)
C[C@@H]1CN([C@H](C)CO)C(=O)c2cc(NC(=O)Nc3ccc(C(F)(F)F)cc3)ccc2O[C@@H]1CN(C)Cc1ccc(C(=O)O)cc1	none
Cc1nc(SC2CCOC2=O)c2c(C)c(C)sc2n1 (centres undefined)	none (no result: EWS-Fli block, RAD52 inh, INS-1E GSIS act, LGR2 antag, CFTR F508del cor)
N#Cc1sc2nc3c(c(-c4cccnc4)c2c1N)CCC3	INS-1E GSIS act 46 (no result: EWS-Fli block, CFTR F508del cor)
COC(=O)c1cccc(C(=O)N2CCCC(CNC(=O)c3ccccc3Cl)C2)c1 (centres undefined)	none
CCOC(=O)c1c(NC(C)=O)sc2c(OC)c(Br)ccc12	none
CC(=NNC(=O)c1ccncc1)c1ccccc1O	none
O=C(CCN1C(=O)c2ccccc2C1=O)N1CCCCCC1	none (no result: EWS-Fli block, RAD52 inh, CFTR F508del cor)
O=C(c1cc(-c2ccccc2Cl)nc2ccccc12)N1CCC1	none (no result: RAD54 branch)
COC(=O)Nc1nncs1	none
COc1ccc(-c2n(CC(=O)OC3CC(C)CCC3C(C)C)c3ccccc3[n+]2C)cc1 (centres undefined)	none (no result: RAD54 branch)
COC(=O)c1sc(NC(=O)/C=C/c2ccc(C)cc2)nc1C	INS-1E GSIS act 67 (no result: EWS-Fli block, RAD52 inh, CFTR F508del cor, RAD54 branch)
CC(C)CC(=NNC(=O)c1ccncc1)c1cc(Cl)ccc1O	CFTR F508del cor 16.2
O=[N+]([O-])c1ccc(N2CCN(Cc3ccccc3)CC2)c2c1no[n+]2[O-]	LGR2 antag 102
CC(C)c1[nH]nc2c1C(c1ccc(F)cc1)NC2=O (centres undefined)	none (no result: RAD54 branch)
O=[N+]([O-])c1cccc(-c2nnc3ccc4ccccc4n23)c1	INS-1E GSIS act 55 (no result: EWS-Fli block, RAD52 inh, CFTR F508del cor)
O=C(COc1ccc(F)cc1Cl)Nc1cccc(S(=O)(=O)N2CCCCCC2)c1	CFTR F508del cor 8.8
c1ccc(-c2ccc(C3[C@H]4CNC[C@@H]3N4Cc3cccc(-c4ccncc4)c3)cc2)cc1 (some centres undefined)	RAD52 inh 59 (no result: RAD54 branch)
COc1ccc(Cl)cc1C(=O)NNC(=O)CCNS(=O)(=O)c1ccccc1	CFTR F508del cor 10
O=C(COc1ccccc1)Nc1c2c(nn1-c1ccc(F)cc1)CS(=O)C2 (centres undefined)	none
O=C(O)COc1ccccc1-c1ccccc1	INS-1E GSIS act 41
COc1ccc(NC(=O)N2C[C@H](O)COC[C@@H]3O[C@@H](CC(=O)NC4Cc5ccccc5C4)CC[C@H]32)cc1	none
COc1cc(C2NC(=O)c3ccccc3O2)cc(OC)c1OC (centres undefined)	none (no result: EWS-Fli block, RAD52 inh, INS-1E GSIS act, LGR2 antag, CFTR F508del cor)
CCC(=O)N(C)C[C@@H]1Oc2cc(-c3ccncc3)ccc2S(=O)(=O)N([C@H](C)CO)C[C@H]1C	none
Cc1ccc(-c2ccc3c(c2)O[C@H](CN(C)Cc2cccnc2)[C@@H](C)CN([C@H](C)CO)S3(=O)=O)cc1	EWS-Fli block 63
O=S1(=O)CCN(C(CO)c2ccccc2)CC1 (centres undefined)	CFTR F508del cor 10 (no result: RAD54 branch)
O=C(Nc1ccccc1N1CCOCC1)C1=NN(c2ccccc2)C(=O)CC1	INS-1E GSIS act 50
CCOc1cc(N2CCOCC2)c(OCC)cc1NC(=O)CN1C(=O)NC2(CCCCC2)C1=O	CFTR F508del cor 22
CCC(CN(C)C)Oc1cc(NCc2ccccc2)c2ncn(C(C)C)c2c1 (centres undefined)	RAD54 branch 70 (no result: EWS-Fli block, RAD52 inh, INS-1E GSIS act, LGR2 antag, CFTR F508del cor)
Clc1ccccc1OCc1nnc(-c2ccccc2Br)o1	none (no result: EWS-Fli block, RAD52 inh, INS-1E GSIS act, LGR2 antag, CFTR F508del cor)
COc1ccc(OCC(=O)Nc2ccc3c(c2)nc(CCn2ccccc2=O)n3C)cc1	none (no result: EWS-Fli block)
Cc1ccc(NC2c3ncccc3C(=O)N2C2CCCCC2)cc1 (centres undefined)	INS-1E GSIS act 56 (no result: EWS-Fli block, RAD52 inh, LGR2 antag, CFTR F508del cor, RAD54 branch)
N/C(=N\OC(=O)c1ccccc1Br)c1ccc([N+](=O)[O-])cc1	none
COc1ccc(OC)c(N2C(N)=NC(N)=NC23CCCC3)c1	none (no result: EWS-Fli block, RAD52 inh, INS-1E GSIS act, LGR2 antag, CFTR F508del cor)
O=C(CSc1nc2ccccc2c(=O)n1-c1ccccc1)NCc1ccc2c(c1)OCO2	INS-1E GSIS act 110 (no result: EWS-Fli block, RAD52 inh, CFTR F508del cor)
O=[N+]([O-])c1ccc(N2CCCCC2)s1	none (no result: LGR2 antag)
COc1cc(C(=O)NN=C2c3ccccc3-c3ccccc32)cc(OC)c1OC	EWS-Fli block 59 (no result: RAD54 branch)
O=C(c1cccnc1)N(Cc1ccccc1)c1ccccc1	INS-1E GSIS act 117.3
